Source: PubChem (National Center for Advancing Translational Sciences (NCATS))
MARV entry inh: inhibitors of Marburg virus binding or cell entry; Marburg virus pseudotyped entry inhibition, cell reporter; 300,000 tested, 1.8% active; Potency, µM (top dose mostly 37.8 µM), hits mostly inhibitors; calls by dose curve; tested in HEK293 cells
Shiga inhibitor: blocks Shiga toxin action in Vero cells. 290,000 tested, 9.2% active. inhibition, % at 38.7 µM. Vero cells, Shiga toxin protein synthesis inhibition reporter; in the data active = inhibition mostly above about 28%, no sharp cut-off; inactive = mostly below about 43%
Vaccinia Venus: inhibitors of vaccinia virus (Venus reporter); Potency, µM (doses to about 36.5 µM), most hits filed as inhibitors; 330,000 tested, 0.46% active; Vaccinia virus Venus reporter expression, fluorescence; AID 720580; calls by dose curve; tested in A549 cells; note: nearly all actives have a fitted effect of over 30% in size
Vaccinia mCherry: vaccinia inhibition (mCherry reporter); 310,000 tested, 0.63% active; AID 720579; Vaccinia virus mCherry reporter infection, fluorescence; Potency, µM (series often up to 36.5 µM), hits mostly inhibitors; calls by dose curve; tested in A549 cells; note: nearly all actives have a fitted effect of over 35% in size
Lassa entry inh: inhibitors of Lassa virus binding or cell entry; Lassa virus pseudotype entry inhibition, cell reporter; AID 540256; Potency, µM (series often up to 37.9 µM), usual class: inhibitors; 300,000 tested, 1.2% active; calls by dose curve; tested in HEK293 cells; note: nearly all actives have a fitted effect of over 50% in size
Cycloheximide cs: counter-screen for Shiga toxin inhibitors: cycloheximide protein synthesis inhibition | cell reporter, cycloheximide protein synthesis inhibition counterscreen | max response, % | 300,000 tested, 12% active | AID 2314; in the data active = max response mostly above about 13%, no sharp cut-off; inactive = mostly below about 14%; note: read at 38.3 µM for the half of the compounds with a filed dose
A number is an active result; n = inactive; u = inconclusive; x = no result given; + = active, no number; [ ] = another dose, or the depositor's remark. Shown is part of a subset that was picked to be rich in hits.

SMILES	MARV entry inh	Shiga inhibitor	Vaccinia Venus	Vaccinia mCherry	Lassa entry inh	Cycloheximide cs
Cc1ccccc1CNC(=O)c1ccc2nc(N3CCOCC3)sc2c1	x	n	n	n	x	n
COC(=O)C1CCN(Cc2ccc3c(c2)CN(C(=O)c2sc(C)nc2C)CCO3)CC1	x	x	n	n	x	x
Oc1cccnc1SCc1ccccc1	x	x	n	n	x	x
CC(=O)N[C@@H](CSC/C=C(\C)CCC=C(C)C)C(=O)O	x	x	n[3.33 µM]	n[3.33 µM]	x	x
C=CCc1ccc(OCCCCN2CC(C)CC(C)C2)c(OC)c1 (stereo not drawn)	7.1µM	n	n	u	u	n
O=C(N/N=C/c1cc(Br)ccc1OC(=O)c1ccc(Br)cc1)c1ccncc1	1µM	n	u	4.47µM	5.62µM	n
Fc1ccc([C@H]2CCNC[C@H]2COc2ccc3c(c2)OCO3)cc1	16µM	x	x	x	x	x
Cc1cc(C)c(S(=O)(=O)Nc2ccc3oc(C)c(C(=O)OC(C)C)c3c2)cc1C	n	x	n	n	n	x
CCOC(=O)c1sc(NC(=O)COc2ccccc2Cl)c(C(=O)OCC)c1C	x	x	n	n	n	x
BrC(/C=C\c1ccccc1)=N/Nc1nc(N2CCOCC2)nc(N2CCOCC2)n1	u	n	x	x	n	n
CN(C)c1ccc(C(=S)NCc2ccco2)cc1	u	+	n	x	u	84.7
Cc1nnc(-c2ccco2)c2cn(-c3cccc(Br)c3)nc12	n	n	n	n	u	44
CCN(CC)c1ccc(NC(=O)c2ccc(Br)o2)c(C)c1	n	28	n	n	n	n
COc1ccc2cc3cc(C(=O)NCC4CCCO4)oc3nc2c1 (stereo not drawn)	n	46	n	n	u	n
CCCCC(CC)C(=O)Nc1ccc(Nc2ccccc2)cc1 (stereo not drawn)	n	n	n	n	n	n
Cc1ccc2nc(C(F)C(F)(F)F)[nH]c2c1 (stereo not drawn)	n	44	n	n	n	22
Cc1ccc(Cc2nc(-c3cccnc3)no2)cc1	n	111	n	n	n	34
O=C(O)c1cc(-c2ccc3c(c2)OCCO3)n[nH]1	u	n	n	n	n	n
C#CCNC(=O)c1ccc(OCc2ccccc2)cc1Cl	n	58.5	n	n	n	n
Cc1cccc2sc(NC(=O)c3cc(S(=O)(=O)N(C)C)ccc3N3CCCC3)nc12	u	n	n	n	u	n
COC(=O)c1ccc(CO/N=C/c2ccc(OC)cc2)o1	n	58	n	n	x	53
CCOC(=O)c1nc(-c2ccccc2)oc1N(C)C	n	n	u	x	n	16.5
N#C/C(=C\c1c[nH]c2ccc(Br)cc12)c1ccccn1	12.6µM	n	n	u	u	n
O=c1c(Cl)c(Nc2cccc(Cl)c2)cnn1-c1nc2ccccc2s1	u	68.7	n	n	u	88.0
Cc1sc2ncnc(NCCCN3CCCC3=O)c2c1C	x	n	x	x	x	n
SMILES	MARV entry inh	Shiga inhibitor	Vaccinia Venus	Vaccinia mCherry	Lassa entry inh	Cycloheximide cs
COC(=O)c1ccc(CSC2=NC[C@@H]3[C@@H]4C(=O)N(Cc5ccccc5)C(=O)[C@@H]4[C@](C)(C(=O)OC)N23)cc1	x	x	n	n	x	x
Cc1cnc(C(=O)Nc2cccc3cccnc23)cn1	u	n	u	u	1.64µM	n
Cn1nnc(NC(=O)c2ccc3ccccc3c2)n1	u	+	n	x	n	30
COC(=O)c1ccc(CN2C(=O)NC3(CCC(C)CC3)C2=O)cc1 (stereo not drawn)	u	119.6	n	n	n	53.3
Cc1nc2ccccc2nc1Nc1cccc(Cl)c1	x	n	x	x	x	n
Cc1cc(OCC(=O)Nc2cccc(S(=O)(=O)N3CCCC3)c2)ccc1Cl	5.01µM	x	n	n	u	x
Cc1ccc(CN(Cc2ccco2)C(=O)COc2ccc(C)c(C)c2)cc1	u	x	n	n	u	x
CCn1c(CN2CCC(C)CC2)nc2cc(S(=O)(=O)N3CCCCC3)ccc21	x	x	n	n	x	x
COc1ccc(C2CCCN2C(=S)Nc2cccc(C)c2C)cc1OC (stereo not drawn)	n	n	n	n	u	n
CC1(C(=O)OCC(=O)Nc2ccccc2Cl)CC1(Cl)Cl (stereo not drawn)	n	62.3	n	n	u	17.7
Cn1c(-c2cccc([N+](=O)[O-])c2)[n+](C)c2ccccc21	x	n	x	x	x	n
c1coc(-c2nnc(SCc3cn4ccccc4n3)o2)c1	n	n	n	x	n	n
O=C(NC(=S)Nc1sc2c(c1C(=O)O)CCCC2)c1ccccc1	n	n	n	n	n	12
N#Cc1ccc(NC(=O)COCc2cc(-c3ccc(F)cc3)on2)cc1	u	x	n	n	n	x
COc1ccc(-n2c(=S)[nH]c3cc(C(=O)Nc4ccccc4OC)ccc3c2=O)c(OC)c1	n	n	n	n	6.3µM	n
O=C(OCCCN1CCCCC1)c1ccc(O)cc1	u	n	n	x	n	n
CN1C(=O)C(=Cc2cccnc2)C(=O)N(C)C1=O	n	n	n	n	n	n
O=C(CCSCc1ccccc1F)N1CCN(c2ccccn2)CC1	n	79	n	n	n	28
Cc1nc2ccc(NC(=O)COc3ccccc3)cc2s1	u	n	n	n	n	23
Cc1cc(O)c(-c2cc(C(=O)Nc3cccnc3)[nH]n2)cc1C	x	52.4	x	x	x	43.4
C[C@H](CO)N1C[C@H](C)[C@@H](CN(C)S(=O)(=O)c2cccs2)Oc2ccc(NC(=O)Cn3cnnn3)cc2C1=O	x	x	n	u	x	x
Cc1nc(Nc2ccccc2Cl)sc1C(=O)Nc1ccccc1	n	n	n	u	n	19
COc1cc(NC(=O)c2cc(C(C)C)on2)c(OC)cc1Cl	14.6µM	n	n	n	u	13.4
O=S(=O)([N-]c1nc2ccccc2nc1-[n+]1ccccc1)c1ccc(F)cc1	n	n	n	n	x	n
Brc1ccc(N=NNc2ccccc2)cc1	u	92	n	u	n	35
SMILES	MARV entry inh	Shiga inhibitor	Vaccinia Venus	Vaccinia mCherry	Lassa entry inh	Cycloheximide cs
O=C(N/N=C/c1ccc(N2CCCCC2)o1)c1ccccc1	u	75.5	n	n	n	37.1
CCOC(=O)COc1ccccc1/C=C\[N+](=O)[O-]	16µM	n	u	u	13µM	n
CC(=O)c1cccc(NC(=O)c2cnn3ccccc23)c1	x	59.1	n	n	x	89.3
CN1CCN(C(=O)c2cnn3c(C(F)(F)F)cc(-c4cccs4)nc23)CC1	n	n	n	n	n	n
CCCn1c(O)c(N=Nc2ccc3ccccc3n2)c2ccccc21	u	42	n	n	u	30
Cc1cc(Cl)ccc1OCC(=O)Nc1ccccc1CO	n	50	n	n	u	25
O=C(NNC(=O)c1ncc(Cl)c(Cl)c1Cl)c1ccc(F)cc1	x	n	x	x	x	n
Cc1noc(C)c1COc1ccc(C(=O)Nc2ncccc2O)cc1	n	x	n	n	n	x
